Values joined by “and” are separate entries in the source; they are usually repeats but may differ in a detail not shown here. Equal values may be shown once. Records with an inconclusive call do not appear. The source holds several records for some structures; these can differ, active in one and inactive in another. Active and inactive are the calls of the source. How the source made its calls: active means hit-call score of the fitted dose curve at least 0.9, where 1 is the maximum; inconclusive means response in the unintended direction; inactive means score below 0.9.
Columns and labels:
[1] = target: Cellular tumor antigen p53 (Homo sapiens) (UniProt P04637); assay: TOX21_p53_BLA_p3_ratio: Tox21 HCT-116 p53 Agonism Beta-lactamase Assay, Ratio, Phase 3 (AID 2283596)
Sequence of Cellular tumor antigen p53 (Homo sapiens) (P04637 whole entry, looked up): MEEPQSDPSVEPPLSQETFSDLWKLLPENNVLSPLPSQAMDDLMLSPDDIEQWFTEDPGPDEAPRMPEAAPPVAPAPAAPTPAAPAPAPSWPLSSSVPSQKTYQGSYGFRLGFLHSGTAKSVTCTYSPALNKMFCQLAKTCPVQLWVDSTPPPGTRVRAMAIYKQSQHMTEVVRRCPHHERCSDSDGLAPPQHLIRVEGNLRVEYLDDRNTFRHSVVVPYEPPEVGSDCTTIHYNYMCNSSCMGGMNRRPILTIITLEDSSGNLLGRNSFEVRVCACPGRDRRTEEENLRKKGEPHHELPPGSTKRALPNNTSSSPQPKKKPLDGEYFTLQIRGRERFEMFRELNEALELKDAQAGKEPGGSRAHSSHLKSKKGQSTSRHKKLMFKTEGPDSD
In short: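 Cells were seeded at 4000/well, rested 5 h at 37C, then dosed with DMSO compound solutions (217-fold dilution) for 16 h. CCF4-AM substrate was loaded for 2 h at room temperature, and the 460/530 nm emission ratio was fitted for gain of signal versus DMSO.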

[2] = TOX21_p53_BLA_p4_viability: Viability Assessment in the Tox21 HCT-116 p53 Agonism Beta-lactamase Assay, Phase 4 (AID 2283597);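 further: hits lower the luminescence signal meaning cytotoxicity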
In short: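 ATP content by CellTiter-Glo luminescence, 30 min RT, read after the beta-lactamase ratio step. Cells: HCT116, 4000/well, compound added after 5 h, exposure 16 h at 37C. Signal loss = reduced viability.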

[3] = target: Cellular tumor antigen p53 (Homo sapiens) (UniProt P04637); assay: TOX21_p53_BLA_p5_ratio: Tox21 HCT-116 p53 Agonism Beta-lactamase Assay, Ratio, Phase 5 (AID 2283599)
In short: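 HCT-116 p53-bla cells (4000/well) plated 5 h, dosed with compound (217-fold DMSO dilution) for 16 h at 37 C; CCF4-AM substrate 2 h at room temperature. Activity is the 460/530 nm emission ratio (405 nm excitation), fitted in gain-of-signal direction versus DMSO.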

[4] = TOX21_p53_BLA_p5_viability: Viability Assessment in the Tox21 HCT-116 p53 Agonism Beta-lactamase Assay, Phase 5 (AID 2283600)
In short: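 ATP luminescence (CellTiter-Glo, 30 min, RT) served as the viability read-out, with loss of signal indicating cytotoxicity. Compounds in DMSO were pinned at a 217-fold dilution onto 4000 cells/well and incubated 16 h, 37C.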

[5] = target: Cellular tumor antigen p53 (Homo sapiens) (UniProt P04637); assay: TOX21_p53_BLA_p4_ratio: Tox21 HCT-116 p53 Agonism Beta-lactamase Assay, Ratio, Phase 4 (AID 2283601)
In short: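 HCT-116 p53 beta-lactamase reporter cells (4000/well) preincubated 5 h, then compound (217-fold dilution of DMSO stock) for 16 h at 37C. CCF4-AM substrate added 2 h at room temperature; 460/530 nm emission ratio fitted upward versus DMSO.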

Measured: AC50

Nc1ccc2c(O)cc(S(=O)(=O)O)cc2c1
inactive: [1] | [2] | [4]
active: [1] 12.9 µM | [3] 33.1 µM and 21.3 µM | [5] 46.1 µM and 16 µM

CCN(CCN)c1cccc(C)c1
not listed: [5]
inactive: all other assays above

C[Si](C)(C)O[Si](C)(C)C
inactive: all assays above

OC[C@H]1O[C@@H](Oc2ccc(O)cc2)[C@H](O)[C@@H](O)[C@@H]1O
inactive: all assays above

CCCN(CCC)S(=O)(=O)c1ccc(C(=O)O)cc1
inactive: all assays above

C=C(C)C(=O)OCC(CC)(COC(=O)C(=C)C)COC(=O)C(=C)C
inactive: [1] | [2] | [3]

CCc1ccc(O)cc1
not listed: [5]
inactive: all other assays above

CC(=O)c1ccccn1
not listed: [5]
inactive: all other assays above

O=C1CCCC=CCCCCCCCCCC1
inactive: [1] | [2]

Cc1[nH]c(=O)c(C#N)cc1-c1ccncc1
inactive: all assays above

O=C(O)CCCCCCCCCCCC(=O)O
not listed: [5]
inactive: all other assays above

COc1ccc(N=Nc2cc(C)c(N=Nc3ccc(S(=O)(=O)O)cc3)cc2OC)cc1
inactive: all assays above

CCCC[P+](CCCC)(CCCC)CCCC
inactive: [1] | [2] | [3] | [4] | [5]
active: [4] 14.5 µM

CCC(C)c1cc([N+](=O)[O-])cc([N+](=O)[O-])c1OC(=O)OC(C)C (stereo not given)
active: [1] 35.3 µM | [3] 36.9 µM
inactive: all other assays above

Oc1c(Cl)cc(Cl)c(Cl)c1Cc1c(O)c(Cl)cc(Cl)c1Cl
active: [1] 19.5 µM and 446 nM and 1.07 µM | [2] 36.9 µM and 49.3 µM and 1.62 µM | [3] 13.8 µM and 26.4 µM and 18.6 µM | [5] 42.2 µM and 43.5 µM and 6.65 µM
inactive: [4]

CC=CC=CCOC(=O)C(C)C
inactive: [1] | [2]

CC1CC(O)CC(C)(C)C1 (stereo not given)
inactive: all assays above

COc1ccc(CCN2CCC(Nc3nc4ccccc4n3Cc3ccc(F)cc3)CC2)cc1
active: [1] 37.5 µM | [2] 14.4 µM and 23 µM | [3] 38.8 µM and 42.9 µM | [4] 25.7 µM and 40.5 µM | [5] 32.5 µM and 43.3 µM

CC(=O)Nc1ccc(C(=O)CCl)cc1
inactive: [1] | [3] | [4] | [5]
active: [1] 29.9 µM | [3] 20.9 µM | [5] 79.4 µM

CC(C)OCCO
not listed: [5]
inactive: all other assays above

CN(C)CCOc1ccc(/C(=C(/CCCl)c2ccccc2)c2ccccc2)cc1
active: [2] 49.8 µM and 37 µM | [3] 74 µM | [4] 59.8 µM | [5] 72.9 µM and 39 µM
inactive: [1] | [3] | [4]

O=C1c2ccccc2C(=O)c2c(O)ccc(O)c21
inactive: all assays above

C/C=C(\C)C(=O)OCCc1ccccc1
inactive: [1] | [2]

CCCCC(CC)COC(=O)c1ccc(O)cc1 (stereo not given)
active: [1] 72.6 µM and 85.1 µM | [2] 72.2 µM and 45.9 µM | [3] 69.4 µM and 62.4 µM | [4] 56.6 µM and 66.6 µM | [5] 86 µM and 72.3 µM

COC(=O)C=C(C)CCC=C(C)C
inactive: [1] | [2] | [3]

Cc1c(OCC(F)(F)F)ccnc1CS(=O)c1nc2ccccc2[nH]1 (stereo not given)
inactive: all assays above

Cc1occc(=O)c1OC(=O)C(C)C
inactive: [1]

C=C(CC(=O)O)C(=O)O
inactive: all assays above

CC(C=O)Cc1ccc(C(C)(C)C)cc1 (stereo not given)
inactive: all assays above

CC1(C)O[C@@H]2C[C@H]3[C@@H]4CCC5=CC(=O)C=C[C@]5(C)[C@@]4(F)[C@@H](O)C[C@]3(C)[C@]2(C(=O)CO)O1
inactive: all assays above

C=C(C)C(=O)OCCOC1CC2CC1C1C=CCC21 (stereo not given)
not listed: [5]
inactive: all other assays above

CC(C)(C)CC(C)(C)c1ccc(OCCOCC[N+](C)(C)Cc2ccccc2)cc1
active: [1] 61 µM | [2] 33.7 µM and 23 µM | [3] 79.3 µM and 36.8 µM | [4] 73.6 µM | [5] 70.9 µM and 42.1 µM
inactive: [1] | [4]

COCCOC(=O)c1ccccc1C(=O)OCCOC
inactive: all assays above

— PubChem BioAssay (EPA / NIEHS)
